# Where “and” joins values, the source holds several entries; their conditions need not be identical. Identical values can stand only once. This is part of a sample that, as a whole, favours compounds with a hit. Of some 83,000 tested, about 20% had one in any assay.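 The endpoint reported here, percent growth, reads 100 for growth as untreated, 0 for no net growth and -100 for all cells dead.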 Calls of active or inactive are those of the source. Rule for the calls: active = growth percent below 10; inactive = the rest.
# How the values were obtained:
# Assay in all cases: NCI-60 one-dose screen, 48 h (100 = growth as untreated, 0 = no growth, -100 = all killed)
# Conditions in all cases: 10 µM unless noted
# HCT-15 colon = tested on: HCT-15 colon
# HT29 colon = tested on: HT29 colon
# SNB-75 CNS = tested on: SNB-75 CNS
# SNB-19 CNS = tested on: SNB-19 CNS
# U251 CNS = tested on: U251 CNS
# PC-3 prostate = tested on: PC-3 prostate
# SK-MEL-5 melanoma = tested on: SK-MEL-5 melanoma
# UACC-62 melanoma = tested on: UACC-62 melanoma
# LOX IMVI melanoma = tested on: LOX IMVI melanoma
# SK-MEL-28 melanoma = tested on: SK-MEL-28 melanoma
SMILES,growth (HCT-15 colon),growth (HT29 colon),growth (SNB-75 CNS),growth (SNB-19 CNS),growth (U251 CNS),growth (PC-3 prostate),growth (SK-MEL-5 melanoma),growth (UACC-62 melanoma),growth (LOX IMVI melanoma),growth (SK-MEL-28 melanoma)
COc1ccc(/C=N/Nc2nc3ccccc3s2)cc1,90.4% (inactive),92.3% (inactive),80.5% (inactive),99% (inactive),85.9% (inactive),81.2% (inactive),91.6% (inactive),83% (inactive),95.4% (inactive),99.2% (inactive)
CC(C)(C)OC(=O)NCCc1ccc(N)cc1,111% (inactive),95.6% (inactive),87.6% (inactive),104% (inactive),103% (inactive),89.5% (inactive),99.2% (inactive),100% (inactive),106% (inactive),112% (inactive)
CCOC(=O)c1ccc(C(=N)N)cc1,103% (inactive),106% (inactive),100% (inactive),113% (inactive),100% (inactive),89.6% (inactive),107% (inactive),108% (inactive),97.9% (inactive),120% (inactive)
COC(=O)c1nc(=S)[nH]c(C(=O)OC)c1C(=O)c1ccccc1,103% (inactive),109% (inactive),86.6% (inactive),102% (inactive),105% (inactive),91.2% (inactive),103% (inactive),92.6% (inactive),94.2% (inactive),105% (inactive)
CC1=CC(=O)C=CC1=Nc1ccc(N(C)C)cc1,96.8% (inactive) and 32.4% (inactive),105% (inactive) and 45.1% (inactive),123% (inactive) and 76.4% (inactive),97.1% (inactive) and 73.4% (inactive),21.2% (inactive),56% (inactive) and 12.1% (inactive),89.4% (inactive) and 17.6% (inactive),88.1% (inactive) and 18.2% (inactive),83.4% (inactive),96.8% (inactive) and 74.7% (inactive)
O=C(N=C1C(=O)C2(CCCCC2)C2(N=C(c3ccccc3)OC2=O)C12CCCCC2)c1ccccc1 (stereo not given),62.3% (inactive),51.5% (inactive),85.2% (inactive),71.5% (inactive),59.6% (inactive),42.8% (inactive),64.6% (inactive),58.6% (inactive),71.5% (inactive),84.5% (inactive)
Cc1cc2ccccc2c2cc3ccccc3cc12,82.4% (inactive),88.3% (inactive),100% (inactive),105% (inactive),102% (inactive),90.8% (inactive),89.8% (inactive),87.8% (inactive),95.4% (inactive),107% (inactive)
CN1C2C=CC(=O)C1C1C(=O)N(c3ccccc3)C(=O)C12 (stereo not given),42% (inactive),48.8% (inactive),92.6% (inactive),95.7% (inactive),62.1% (inactive),54.8% (inactive),92% (inactive),84.3% (inactive),38.7% (inactive),95.4% (inactive)
N=C(N=C(N)N)N1CCOCC1,101% (inactive) and 94.5% (inactive),104% (inactive) and 111% (inactive),90.5% (inactive) and 89.8% (inactive),110% (inactive) and 99.1% (inactive),101% (inactive) and 103% (inactive),93.7% (inactive) and 94.5% (inactive),96.1% (inactive) and 98% (inactive),105% (inactive) and 100% (inactive),102% (inactive) and 93.2% (inactive),99.5% (inactive) and 103% (inactive)
COC(=O)c1nc(=S)[nH]c(C(=O)OC)c1C(=O)c1ccc(OC)cc1,100% (inactive),106% (inactive),101% (inactive),101% (inactive),108% (inactive),93% (inactive),97.3% (inactive),95.9% (inactive),94.8% (inactive),109% (inactive)
CC(O)CCNC(c1ccccc1)C(O)c1ccccc1 (stereo not given),109% (inactive),97.3% (inactive),96.5% (inactive),103% (inactive),106% (inactive),94.8% (inactive),109% (inactive),108% (inactive),99% (inactive),112% (inactive)
CS(=O)(=O)OCC1NC(=O)C(COS(C)(=O)=O)NC1=O (stereo not given),91.8% (inactive) and 88.4% (inactive),85.6% (inactive) and 81.3% (inactive),56.5% (inactive) and 100% (inactive),105% (inactive) and 110% (inactive),95.9% (inactive) and 93.9% (inactive),88.3% (inactive) and 82.6% (inactive),96.5% (inactive) and 103% (inactive),101% (inactive) and 102% (inactive),94.1% (inactive) and 90.5% (inactive),115% (inactive) and 112% (inactive)
O=C(NC(=O)c1ccc(F)c(Cl)c1)NC1CC1,86.5% (inactive) and 74.6% (inactive),96.4% (inactive) and 94.5% (inactive),105% (inactive) and 122% (inactive),104% (inactive),104% (inactive),98.6% (inactive) and 87.5% (inactive),88% (inactive),99.8% (inactive) and 96.6% (inactive),98.6% (inactive),111% (inactive) and 107% (inactive)
O=[N+]([O-])c1ccc(N/N=C/C2CCCCCC2)c([N+](=O)[O-])c1,89.1% (inactive),100% (inactive),117% (inactive),102% (inactive),96.8% (inactive),79.7% (inactive),96.9% (inactive),81% (inactive),89.2% (inactive),99.7% (inactive)
COc1ccc2oc3c(ccc[n+]3C)c(=O)c2c1,100% (inactive),96.6% (inactive),100% (inactive),97.9% (inactive),93.6% (inactive),93.1% (inactive),99.4% (inactive),92.6% (inactive),99.9% (inactive),103% (inactive)
N#Cc1ccc(/C=C/C(=O)c2ccccc2)cc1,49.6% (inactive) and 82.3% (inactive),12% (inactive) and 70.5% (inactive),87.3% (inactive),89.9% (inactive),33.2% (inactive) and 62.5% (inactive),52.2% (inactive),90.9% (inactive) and 102% (inactive),91.3% (inactive) and 89.9% (inactive),28% (inactive) and 82% (inactive),124% (inactive) and 93.1% (inactive)
CC(=O)Oc1cc(C(C)C)c(OCCN(C)C)cc1C,105% (inactive) and 104% (inactive),110% (inactive) and 115% (inactive),102% (inactive) and 89.9% (inactive),105% (inactive) and 98.2% (inactive),-90.7% (active) and 97.7% (inactive),92% (inactive) and 103% (inactive),106% (inactive) and 103% (inactive),99.7% (inactive) and 94% (inactive),94% (inactive) and 102% (inactive),119% (inactive) and 88.5% (inactive)
CCN(CC)Cc1cc2[nH]c3c4ccc(Cl)cc4ncc3c2cc1OC,45.9% (inactive) and 16.8% (inactive),10.2% (inactive) and 9.65% (active),74.9% (inactive) and 84.7% (inactive),104% (inactive) and 103% (inactive),3.79% (active) and 64.8% (inactive),52.4% (inactive) and 70% (inactive),-97.7% (active),35% (inactive) and 110% (inactive),-71.8% (active) and -38.7% (active),-90% (active) and 115% (inactive)
CCOC(=O)C1=C(C)NC(C)=C(C(=O)OCC)C1,108% (inactive) and 90.8% (inactive),101% (inactive) and 102% (inactive),83.1% (inactive) and 76.6% (inactive),99.5% (inactive),104% (inactive) and 91.2% (inactive),82.4% (inactive) and 104% (inactive),101% (inactive) and 103% (inactive),94.4% (inactive) and 102% (inactive),98.4% (inactive) and 102% (inactive),105% (inactive) and 101% (inactive)

# Source: PubChem BioAssay (NCI)
